Measured values taken from PubChem BioAssay (NCI).
“And” between values parts separate entries of the source, which are not always exact repeats. Identical values can stand only once. The panel holds about 83,000 compounds, 20% with a hit somewhere; the sample as a whole holds those more often.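 96-well plates, one dose, 48 hours. Percent growth reported; active if below 10.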 Unmarked numbers belong to inactive results. The source made the active and inactive calls.

Tests used:
Assay in all cases: NCI-60 one-dose screen, 48 h (100 = growth as untreated, 0 = no growth, -100 = all killed)
Conditions in all cases: 10 µM unless noted
NCI-H23 lung = test system: NCI-H23 lung
NCI-H226 lung = test system: NCI-H226 lung
NCI-H322M lung = test system: NCI-H322M lung
HOP-62 NSCLC = test system: HOP-62 NSCLC
NCI-H460 lung = test system: NCI-H460 lung
HOP-92 NSCLC = test system: HOP-92 NSCLC
NCI-H522 lung = test system: NCI-H522 lung
A549/ATCC NSCLC = test system: A549/ATCC NSCLC
786-0 renal = test system: 786-0 renal
COLO 205 colon = test system: COLO 205 colon
DU-145 prostate = test system: DU-145 prostate
K-562 leukemia = test system: K-562 leukemia
MALME-3M melanoma = test system: MALME-3M melanoma
MDA-MB-231 breast = test system: MDA-MB-231 breast
RXF 393 renal = test system: RXF 393 renal
SF-268 CNS = test system: SF-268 CNS
SF-295 CNS = test system: SF-295 CNS
SF-539 CNS = test system: SF-539 CNS
UACC-257 melanoma = test system: UACC-257 melanoma
M14 melanoma = test system: M14 melanoma

| SMILES | growth (NCI-H23 lung) | growth (NCI-H226 lung) | growth (NCI-H322M lung) | growth (HOP-62 NSCLC) | growth (NCI-H460 lung) | growth (HOP-92 NSCLC) | growth (NCI-H522 lung) | growth (A549/ATCC NSCLC) | growth (786-0 renal) | growth (COLO 205 colon) | growth (DU-145 prostate) | growth (K-562 leukemia) | growth (MALME-3M melanoma) | growth (MDA-MB-231 breast) | growth (RXF 393 renal) | growth (SF-268 CNS) | growth (SF-295 CNS) | growth (SF-539 CNS) | growth (UACC-257 melanoma) | growth (M14 melanoma) |
| --- | --- | --- | --- | --- | --- | --- | --- | --- | --- | --- | --- | --- | --- | --- | --- | --- | --- | --- | --- | --- |
| CN(C)CCN1C(=O)c2c(c3c4ccccc4n4c3c3c2c2ccccc2n3C2CC(O)C(O)C4(C)O2)C1=O (stereo not given) | 23.1% | 18.6% | 34.8% | 14.2% | 2.33% (active) | 75.9% | -5.02% (active) | 5.47% (active) | 29.3% | 18.9% | 16.9% | 11.4% | 23.5% | 58.4% | 29.9% | 35.2% | 8.95% (active) | 24.3% | 34.7% | 23.9% |
| Cc1ccc(Cl)cc1N1CCN(C(=O)[C@@H]2C[C@@H]2c2ccc(F)cc2)CC1 | 84.2% | 73.6% | 93% | 100% | 99.7% | 74.9% | 69.3% | 77.7% | 93.6% | 107% | 114% | 75.6% | 95% | 102% | 103% | 90.1% | 88.9% | 95.6% | 95.4% | 93.4% |
| Nc1nc(Nc2ccc(F)cc2)nn1C(=O)c1cc(Cl)ccc1Cl | 71.9% | 80.9% | 66.4% | 85.4% | 69.4% | 75.1% | 87.8% | 75.2% | 72.9% | 83.8% | 78.8% | 97.4% | 108% | 88.2% | 21.8% | 74.9% | 94.3% | 72.8% | 106% | 86.8% |
| CN(Cc1ccccc1)c1nc(Cl)c(C2CC(c3ccc(F)cc3)=NN2C=O)s1 (stereo not given) | 84.2% | 95.9% | 93.1% | 107% | 96.9% | 89.5% | 83.3% | 94.6% | 93.9% | 99.7% | 104% | 77.9% | 105% | 97% | 92.9% | 91.2% | 92.2% | 107% | 103% | 92.8% |
| COc1ccc(/C(C)=C(\c2ccc(OCCN3CCOCC3)cc2)c2ccc(OC(=O)C3CCCCC3)cc2)cc1 | 101% | 113% | 99.5% | 108% | 107% | 109% | 104% | 106% | 104% | 110% | 95.7% | 89.2% | 97.7% | 111% | 121% | 101% | 103% | 94.7% | 112% | 102% |
| N#Cc1ccccc1-c1ccc(Cn2c(-c3cscn3)nc3c(Cl)cccc32)cc1 | 70.9% | 66.2% | 91.6% | 97.4% | 82.6% | 63.7% | 44.7% | 72.3% | 79.8% | 107% | 86.5% | 49.2% | 92.4% | 79.7% | 99.5% | 71.3% | 67.9% | 82.9% | 89.5% | 87.1% |
| COc1ccc(C(CC(=O)c2ccc3c(c2)OCO3)C(=O)O)cc1OC (stereo not given) | 104% and 96.7% | 110% | 107% and 96.1% | 106% and 104% | 102% and 112% | 108% and 101% | 88.6% and 78.1% | 92.6% and 98% | 111% and 98.6% | 122% and 107% | 121% and 106% | 119% and 90.1% | 114% and 90.3% | 128% and 113% | 115% and 106% | 111% and 97.7% | 86.9% and 81.9% | 126% and 104% | 91.5% and 106% | 115% and 103% |
| O=C1C(=C(O)c2ccccc2)C(=O)c2ccccc21 | 103% | 104% | 109% | 99.5% | 116% | 88% | 101% | 105% | 95.6% | 121% | 104% | 95.4% | 103% | 107% | 135% | 95.2% | 105% | 100% | 108% | 102% |
| Nn1c(-c2ccc(Cl)cc2)nc2c(-c3ccc(Cl)cc3)nc3ccc(Cl)cc3c2c1=O | 56.3% | 1.77% (active) | 35.3% | -78.2% (active) | -63.2% (active) | 27.4% | 48.9% | -61.2% (active) | -65.3% (active) | 22.3% | -32.5% (active) | 18.5% | 10.1% | 36.6% | 1.11% (active) | 14.8% | 22.6% | 14.1% | 3.36% (active) | -0.438% (active) |
| COc1cc(CNC(=O)CCCC/C=C/C(C)C)ccc1OCc1cn(-c2ccc([N+](=O)[O-])cc2)nn1 | 83.2% | 89.6% | 97.9% | 80.9% | 99.8% | 90.3% | 78.2% | 84.1% | 93.7% | 118% | 105% | 74.5% | 98.4% | 75.3% | 99.7% | 86.1% | 89% | 104% | 82.6% | 89.7% |
| c1ccc(-c2cc(-c3cc(-c4ccccc4)on3)no2)cc1 | 74.9% | 98.8% | 89.9% | 107% | 45% | 86.1% | 62.2% | 78.9% | 106% | 94.2% | 9.62% (active) | 77.7% | 114% | 105% | 74.8% | 90.1% | 82.2% | 91.3% | 79.6% | 109% |
| COC(=O)c1[nH]nc(OC)c1C1(C(C#N)c2nc3ccccc3s2)CCCc2ccccc21 (stereo not given) | 97.5% | 84.9% | 99.6% | 85% | 99% | 72.9% | 98.4% | 96.2% | 101% | 103% | 108% | 92.4% | 101% | 79.9% | 117% | 101% | 97.5% | 106% | 101% | 95.2% |
| CN1CCN(Cc2ccc(NC(=O)c3cccc(C#Cc4c(N)ncc5ccc(F)cc45)c3)cc2C(F)(F)F)CC1 | -78.2% (active) | 4.59% (active) | 3.59% (active) | -36.4% (active) | -92.3% (active) | -49.4% (active) | -61.1% (active) | -69.6% (active) | -83.2% (active) | -59.6% (active) | -89.9% (active) | -29.5% (active) | -54.5% (active) | -79% (active) | -89.6% (active) | -45.8% (active) | -65.4% (active) | -94.5% (active) | -62.5% (active) | -71% (active) |
| Nc1nc(Cl)nc2c1ncn2C1OC(CO)C(O)C1O (stereo not given) | 19.9% and 34.4% | 110% | 93.1% and 101% | 46.6% and 63.7% | 80% and 87.4% | 42.8% | 50.6% and 52.1% | 46.2% and 49.9% | 24.1% and 37.5% | 70% | 64.8% and 44.9% | 67% | 74.7% and 76.4% | 71.1% and 90.7% | 123% and 118% | 57.6% and 63.4% | 102% and 103% | 91.7% and 111% | 99.1% and 85.9% | -14% (active) and 4.59% (active) |
